Source: PubChem
CYP2C9 act: CYP2C9 (human) activation; P11712; recombinant CYP2C9, luciferin-H conversion, luminescence; hits give high values; factor 1 = untreated enzyme, 0 = blocked; activation factor at 5 µM; 1.4% of 96,000 active;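 active = activation factor of 2 or more for CYP2C9 at a 5 µM dose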;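 note: 0 = sulfaphenazole-blocked wells and 1 = vehicle-only wells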
CYP2C19 inhib: blocks human cytochrome P450 2C19. 21% of 96,000 active. CYP2C19 Supersomes, luciferin-H EGE luminescence, 30 min. P33261. inhibition, % at 5 µM;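 active = CYP2C19 inhibition above a set limit at 5 µM in the primary screen, cut at about 50% in these data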;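 note: plate controls were negative control wells for no effect and 2.5 mM tranylcypromine positive control for full effect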
Target sequence (P33261 whole entry, looked up): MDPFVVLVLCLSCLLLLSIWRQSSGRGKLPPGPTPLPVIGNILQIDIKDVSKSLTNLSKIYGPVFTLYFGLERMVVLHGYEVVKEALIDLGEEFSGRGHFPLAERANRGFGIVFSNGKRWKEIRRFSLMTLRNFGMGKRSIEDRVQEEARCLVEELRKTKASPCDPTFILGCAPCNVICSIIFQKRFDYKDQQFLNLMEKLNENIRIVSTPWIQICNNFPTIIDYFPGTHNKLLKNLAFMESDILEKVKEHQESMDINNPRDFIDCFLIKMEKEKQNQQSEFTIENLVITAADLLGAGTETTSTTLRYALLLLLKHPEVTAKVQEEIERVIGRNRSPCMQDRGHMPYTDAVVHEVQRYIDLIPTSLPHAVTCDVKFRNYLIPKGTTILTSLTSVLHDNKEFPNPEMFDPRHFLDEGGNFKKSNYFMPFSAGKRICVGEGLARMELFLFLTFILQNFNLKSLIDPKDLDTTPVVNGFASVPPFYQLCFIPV
CYP2C19 act: activators of human cytochrome P450 2C19; P33261; recombinant CYP2C19, luciferin-H EGE luminescence; hits give high values; 0 = fully inhibited enzyme, 1 = untreated enzyme; activation factor at 5 µM; 96,000 tested, under 10 active; AID 1025;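 active = activation factor of at least 2 at 5 µM in the primary screen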;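 note: 0 = wells with 2.5 mM tranylcypromine and 1 = vehicle-only wells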
PostGolgi ctrl: inhibits growth of the yeast control strain; efflux-deficient yeast background strain, growth absorbance A615, 16 h; inhibition, % at 10 µM; 5% of 98,000 active
PostGolgi yeast: growth inhibition of a yeast mutant, post-Golgi transport screen; post-Golgi transport phenotypic cell assay; inhibition, % at 10 µM; 0.9% of 98,000 active; AID 739;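 note: yeast cells grown in 1536-well plates; yeast grown about 18 h at 30C before absorbance read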
CYP2C9 inhib: inhibitors of human CYP2C9. P11712. CYP2C9 Supersomes, luciferin-H conversion, luminescence. inhibition, % at 5 µM. 20% of 96,000 active;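 active = blocking of liver enzyme CYP2C9 beyond about 50% at 5 µM, limit read from the data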
* marks the source's active call; other numbers are inactive results; . = no result given. In the library only some 32% were active in any assay of this set; here they are far more common. Cut-off read from the data, not from the text of the source, unless noted: active = inhibition above about 30%; inactive = the rest.

SMILES | CYP2C9 act | CYP2C19 inhib | CYP2C19 act | PostGolgi ctrl | PostGolgi yeast | CYP2C9 inhib
c1ccc2c(c1)CC1(CCCC1)n1nnnc1-2 | 1 | 29 | 0.7 | 29 | 3 | -4
NC(=O)c1oc2ccccc2c1NC(=O)CCc1ccccc1 | 2.2* | 82* | 0.2 | 12 | 3 | -124
Cc1ccc(-n2nnnc2SCC(=O)NNC(=O)c2ccco2)cc1C | 2* | -2 | 1 | 3 | -2 | -95
C=CCNc1nc(N2CCCC2)nc2ccccc12 | 1 | 4 | 1 | 6 | 1 | 4
COc1ccc(C(=O)CSc2nc3ccccc3n2CC(=O)c2ccccc2)cc1 | 0.2 | 54* | 0.5 | 21 | -2 | 76*
Cc1ccccc1NS(=O)(=O)c1ccc(C2CNC(=O)C2)cc1 (stereo not given) | 0.5 | 56* | 0.4 | 11 | -6 | 47
c1cnc(N2CCN(Cc3c[nH]c4ccccc34)CC2)nc1 | 0.7 | 46 | 0.5 | -3 | 1 | 35
O=[N+]([O-])c1cnccc1Nc1ccccc1 | 0.1 | 98* | 0 | 5 | -7 | 92*
COc1ccc(NS(=O)(=O)c2ccc(S(=O)(=O)N3CCCC3)cc2)cc1Cl | 0 | 98* | 0 | 17 | -7 | 97*
O=C(NCCO)C1(c2ccc(Cl)cc2)CCCC1 | 0.8 | 47 | 0.5 | 5 | -8 | 18
Cc1cc2n(n1)C(c1c[nH]c3ccccc13)Nc1ccccc1-2 (stereo not given) | 0.2 | 22 | 0.8 | 55* | 11 | 81*
COc1cc(-c2nn3c(-c4ccccc4)nnc3s2)cc(OC)c1OC | 0.3 | 74* | 0.3 | 33* | -4 | 72*
CCOc1ccc(-c2nnc3sc(COc4ccc(C)cc4)nn23)cc1 | 0.8 | 45 | 0.6 | 22 | -2 | 18
COc1cc(OC)cc(C(=O)Nc2ccc(-n3cnnn3)c(C)c2)c1 | 0.1 | 83* | 0.2 | 13 | 6 | 92*
C=CCNC(=O)c1ccccc1NS(=O)(=O)c1ccccc1 | 2.3* | 68* | 0.3 | 9 | -7 | -129
CCCSc1nnc(NC(=O)c2nc(SC)ncc2Cl)s1 | 0.8 | -17 | 1.2 | 35* | 3 | 20
CC(=O)Nc1ccc(NC(=O)C(C)OC(=O)CCC(=O)c2ccc(F)cc2)cc1 (stereo not given) | 0.3 | 72* | 0.3 | -5 | -6 | 69*
COc1ccc2oc(C(F)(F)C(F)F)cc(=O)c2c1 | 0.7 | 54* | 0.5 | 7 | -1 | 33
Cc1ccc(S(=O)(=O)Cc2ccc(C(=O)N3CCCCCC3)o2)cc1 | 0.7 | 31 | 0.7 | 14 | -1 | 28
Cc1cc(C)n2c(SCC(=O)Nc3ncc(C(F)(F)F)cc3Cl)nnc2n1 | 0.4 | 26 | 0.7 | 17 | 0 | 63*
Cc1ccc(-c2ccc(=O)n(CC(=O)N3CCN(c4cccc(C)c4)C(C)C3)n2)cc1 (stereo not given) | 0.8 | 27 | 0.7 | 12 | -1 | 19
COc1ccc(NC(=O)c2noc3c2CCC3)cc1 | 0.7 | 62* | 0.4 | 2 | -2 | 27
CCCCSc1nc(C)c(CC(=O)O)c(=O)[nH]1 | 1 | 1 | 1 | 5 | -1 | 5
Cc1nc(NC(=O)CCCC(=O)Nc2nc(C)c(C)s2)sc1C | 0.2 | 18 | 0.8 | 8 | 16 | 81*
CN1CCCC(OC(=O)CCCCC(=O)OC2CCCN(C)C2)C1 (stereo not given) | 1 | -12 | 1.1 | -1 | -2 | -2
COc1ccc(/C=N\NC(=O)CCN2CCN(c3ccccc3)CC2)cc1OC | 1.1 | -10 | 1.1 | 1 | -4 | -14
C=CCn1c(SCc2nc(N)nc(N3CCCCC3)n2)nnc1-c1ccco1 | 0.9 | 59* | 0.4 | 4 | 1 | 13
C=CCOCCN1C(=O)C2C(c3ccccc3)C=CC(c3ccccc3)C2C1=O (stereo not given) | 0.6 | 66* | 0.3 | 2 | 9 | 40
COc1ccc(NC(=O)CCCC(=O)OCC(F)(F)C(F)F)cc1 | 0.9 | 41 | 0.6 | . | . | 9
